Results taken from PubChem BioAssay (NCATS).
Values joined by “and” are separate entries in the source; they are usually repeats but may differ in a detail not shown here. Equal entries are not always repeated. Inconclusive results are not listed. Values without a mark were called inactive. Active and inactive are the calls of the source. Calls come from the whole dose curve; as a rule, active = well fitted curve in the direction sought with a large enough effect; inconclusive = small, poorly fitted or top-dose-only effect, or another doubt; inactive = no such curve, though single readings can be large; an effect the other way counts as inactive or inconclusive.

assay: Quantitative High-Throughput drug screen in 47 multiple myeloma cell lines against the NCATS MIPE library collection: NCIH929_DSMZ cell viability assay (AID 1918978); conditions: NCI-H929 myeloma viability, CellTiter-Glo ATP, 48 h; series mostly up to 45.8 µM; viability, % of control: at the top concentration
Method in brief: (§1)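 ATP-based luminescence (CellTiter-Glo, 5 min RT incubation) quantified surviving cells following two days' treatment with MIPE 4.0 agents at 37 °C, 5% CO2.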
Note: nearly all actives have a fitted effect of over 35% in size.
Potency is the fitted concentration of half-maximal effect.

Row | Structure (SMILES) | Potency | viability, % of control
1 | CCn1c(-c2nonc2N)nc2c(C#CC(C)(C)O)ncc(OC[C@H]3CCCNC3)c21 | 0.0209 µM (active) | –
2 | c1ccc([C@H]2CN3CCSC3=N2)cc1 | – | 106%
3 | Cc1[nH]c(=O)c(C#N)cc1-c1ccncc1 | 10.5 µM (active) | –
4 | NC(=O)c1ccc(I)c([N+](=O)[O-])c1 | 8.33 µM (active) | –
5 | N[C@@H]1CONC1=O | – | 115%
6 | CCc1cc(Nc2nccc(-c3c(-c4ccc(OC)c(C(=O)Nc5c(F)cccc5F)c4)nc4ccccn34)n2)c(OC)cc1N1CCC(N2CCN(S(C)(=O)=O)CC2)CC1 | 7.43 µM (active) | –
7 | CCOc1ccc(Cc2cc([C@@H]3O[C@H](CO)[C@@H](O)[C@H](O)[C@@H]3O)ccc2Cl)cc1 | – | 114%
8 | OCCn1cc(-c2cnc3nnn(Cc4ccc5ncccc5c4)c3n2)cn1 | – | 111%
9 | C[C@]1(c2nc3c(C(N)=O)cccc3[nH]2)CCCN1 | 23.5 µM (active) | –
10 | Fc1ccc(Cl)cc1-c1nc(Nc2ccncc2)c2nccnc2n1 | 16.6 µM (active) | –
11 | Cc1cccc(-c2[nH]c(C(C)(C)C)nc2-c2ccc3nccnc3c2)n1 | 16.6 µM (active) | –
12 | CN(C)c1ccc(Nc2nc(N)n(C(=O)c3c(F)cccc3F)n2)cc1 | 26.4 µM (active) | –
13 | CNC[C@H](O)c1cccc(O)c1 | – | 127%
14 | CC(C)(C)NCC(O)c1ccc(O)c(CO)c1 (stereo not drawn) | – | 120%
15 | C[C@H](NC(=O)Cc1cc(F)cc(F)c1)C(=O)N[C@@H]1C(=O)N(C)c2ccccc2-c2ccccc21 | 4.69 µM (active) | –
16 | O=C1[C@H](Cc2ccc(O)cc2)N2C(=O)CCN(C(=O)NCc3ccccc3)[C@H]2CN1Cc1cccc2ccccc12 | 3.72 µM (active) | –
17 | CCN(CC)CCCC(C)Nc1nc(C)cc(Nc2ccc3nc(C)cc(N)c3c2)n1 (stereo not drawn) | 16.6 µM (active) | –
18 | Cc1ccnc(NS(=O)(=O)c2ccc(NC(=O)Nc3ccc(S(=O)(=O)Nc4nccc(C)n4)cc3)cc2)n1 | – | 90.3%
19 | COCCNCCCn1c(C(=O)CF)c(-c2ccc(C)cc2)c2c(N)ncnc21 | – | 106%
20 | NC(=O)c1cnccn1 | – | 119%
21 | COCC(=O)NCC=Cc1ccc2ncnc(Nc3ccc(Oc4ccc(C)nc4)c(C)c3)c2c1 | 20.9 µM (active) | –
22 | CNCc1ccc(-c2[nH]c3cc(F)cc4c3c2CCNC4=O)cc1 | – | 91.7%
23 | Cc1cn[nH]c1 | 1.18 µM (active) | –
24 | CC(C=CC1=C(C)CCCC1(C)C)=CC=CC(C)=CC(=O)O | 18.7 µM (active) and 6.62 µM (active) | –
25 | O=C(C1CC1)N1CC[C@@H](Cn2c(-c3ccc(-c4ccc5occc5c4)cc3)nc3cnccc32)C1 | – | 88.6%
26 | Cn1cnc2c(F)c(Nc3ccc(Br)cc3Cl)c(C(=O)NOCCO)cc21 | 0.105 µM (active) | –
27 | COc1ccc([C@@H]2CC(=O)c3c(O)cc(O[C@@H]4O[C@H](CO[C@@H]5O[C@@H](C)[C@H](O)[C@@H](O)[C@@H]5O)[C@@H](O)[C@H](O)[C@@H]4O)cc3O2)cc1O | – | 101%
28 | O=S(=O)(N=Cc1c(O)ccc2ccccc12)c1cccs1 | 4.69 µM (active) | –
29 | COc1cc(Nc2ncc3c(n2)-c2ccc(Cl)cc2C(c2c(F)cccc2OC)=NC3)ccc1C(=O)O | – | 81.8%

assay: Quantitative High-Throughput drug screen in 47 multiple myeloma cell lines against the NCATS MIPE library collection: OCIMY1_PLB cell viability assay (AID 1918979); conditions: OCI-MY1 myeloma viability, CellTiter-Glo ATP, 48 h; series mostly up to 45.8 µM; viability: at the top concentration;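 for viability: 100% = DMSO-only wells and 0% = cell-free media-only wells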
Method in brief: as §1

Row | Structure (SMILES) | Potency | viability
30 | CCn1c(-c2nonc2N)nc2c(C#CC(C)(C)O)ncc(OC[C@H]3CCCNC3)c21 | 4.18 µM (active) | –
31 | c1ccc([C@H]2CN3CCSC3=N2)cc1 | – | 130%
32 | Cc1[nH]c(=O)c(C#N)cc1-c1ccncc1 | – | 117%
33 | NC(=O)c1ccc(I)c([N+](=O)[O-])c1 | – | 116%
34 | N[C@@H]1CONC1=O | – | 102%
35 | CCOc1ccc(Cc2cc([C@@H]3O[C@H](CO)[C@@H](O)[C@H](O)[C@@H]3O)ccc2Cl)cc1 | – | 112%
36 | CN(C)c1ccc(Nc2nc(N)n(C(=O)c3c(F)cccc3F)n2)cc1 | – | 90.4%
37 | CNC[C@H](O)c1cccc(O)c1 | – | 123%
38 | N=c1nc(N2CCCCC2)cc(N)n1O | – | 110%
39 | CC1(C)CNc2cc(NC(=O)c3cccnc3NCc3ccncc3)ccc21 | – | 109%
40 | O=C1[C@H](Cc2ccc(O)cc2)N2C(=O)CCN(C(=O)NCc3ccccc3)[C@H]2CN1Cc1cccc2ccccc12 | 16.6 µM (active) | –
41 | Cc1ccnc(NS(=O)(=O)c2ccc(NC(=O)Nc3ccc(S(=O)(=O)Nc4nccc(C)n4)cc3)cc2)n1 | – | 100%
42 | COCCNCCCn1c(C(=O)CF)c(-c2ccc(C)cc2)c2c(N)ncnc21 | – | 87.3%
43 | NC(=O)c1cnccn1 | – | 110%
44 | CNCc1ccc(-c2[nH]c3cc(F)cc4c3c2CCNC4=O)cc1 | – | 104%
45 | Cc1cn[nH]c1 | 1.87 µM (active) | –
46 | CC(C=CC1=C(C)CCCC1(C)C)=CC=CC(C)=CC(=O)O | – | 75%
47 | O=C1CCc2cc(OCCCCc3nnnn3C3CCCCC3)ccc2N1 | – | 111%
48 | O=C(C1CC1)N1CC[C@@H](Cn2c(-c3ccc(-c4ccc5occc5c4)cc3)nc3cnccc32)C1 | – | 106%
49 | Cc1cc(Nc2nc(N[C@@H](C)c3ncc(F)cn3)ncc2Cl)n[nH]1 | – | 80.5%
50 | Cn1cnc2c(F)c(Nc3ccc(Br)cc3Cl)c(C(=O)NOCCO)cc21 | – | 82.6%
51 | COc1ccc([C@@H]2CC(=O)c3c(O)cc(O[C@@H]4O[C@H](CO[C@@H]5O[C@@H](C)[C@H](O)[C@@H](O)[C@@H]5O)[C@@H](O)[C@H](O)[C@@H]4O)cc3O2)cc1O | – | 112%
52 | O=S(=O)(N=Cc1c(O)ccc2ccccc12)c1cccs1 | – | 79.8%
53 | COc1cc(Nc2ncc3c(n2)-c2ccc(Cl)cc2C(c2c(F)cccc2OC)=NC3)ccc1C(=O)O | – | 90.9%
